The text below walks through data of PubChem BioAssay.

Assay [1] relates to Wnt5a (protein binding on small-molecule microarray). The assay can be described thus: small molecules binding Wnt5a protein – biophysical, small-molecule microarray, 635/667 nm fluorescence, primary screen (AID 1142).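 Note: fluorescence read at 667 nm with signal to noise per printed feature.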 The following applies: 635 nm fluorescence, higher = more signal.
Assay [2] in a line: ATP-based viability of Huh7 replicon cells – cell-based, CellTiter-Glo luminescence, basal, 48 h, cytotoxicity control for HCV replication inhibitor project, primary screen (AID 1143).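 Note: Huh7 hepatoma cells carrying a hepatitis C replication reporter with no stimulus; test concentration not given here.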 The following applies: higher = more signal, called active from +8 up or from −8 down.
Assay [3] in a line: Pseudomonas biofilm growth suppression – PAO1 strain, BacTiter-Glo luminescence, LB-PBS, primary screen (AID 1144). The following applies: P. aeruginosa PAO1 biofilm, 12 h, higher = more signal.
A short description of assay [4]: basal CRE-LacZ reporter activity in PC12 – cell-based, unstimulated, primary screen (AID 1145). The following applies: no forskolin, luminescence, 4.5 h, higher = more signal, called active from +8 up or from −8 down.
Assay [5] can be described thus: forskolin-driven CRE-LacZ activity in PC12 – cell-based, CRE-LacZ reporter, forskolin-stimulated, primary screen (AID 1146).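 Note: PC12 cells with 6xCRE LacZ reporter stimulated by forskolin 10 µM; beta-galactosidase reporter signal reflecting CREB driven transcription.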 The following applies: luminescence, 4.5 h, higher = more signal, called active from +8 up or from −8 down.
The target of assay [6] is Streptavidin (Streptomyces avidinii) (UniProt P22629). The assay is described as follows: compounds binding control protein streptavidin – biophysical, small-molecule microarray, 635/667 nm fluorescence, artefact control for SMM compound annotation, primary screen (AID 1147).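 Note: signal reflects streptavidin binding to arrayed compounds as a control protein.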 As to conditions: higher = more signal.
Streptavidin (Streptomyces avidinii), sequence (P22629 whole entry, looked up): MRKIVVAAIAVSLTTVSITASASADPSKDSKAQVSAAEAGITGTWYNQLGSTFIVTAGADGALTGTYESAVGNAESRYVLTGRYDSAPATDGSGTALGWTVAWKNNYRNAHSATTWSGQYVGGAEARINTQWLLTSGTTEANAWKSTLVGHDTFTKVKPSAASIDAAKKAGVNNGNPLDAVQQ
Assay [7] in a line: probe aInhba binding on compound microarray – biochemical, small-molecule microarray, 635/667 nm fluorescence, primary screen (AID 1148).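 Note: score merges 667nm spot fluorescence with signal-to-noise for antibody binding to printed compounds.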 The following applies: higher = more signal.
The target in assay [8] is Torsin-1A (Homo sapiens) (UniProt O14656). The assay is described as follows: TOR1A wild-type binding on microarray – cell lysate, small-molecule microarray, lysate, 635/667 nm, primary screen (AID 1149). As to conditions: COS7 hTOR1A-WT lysate, 635 nm fluorescence, higher = more signal.
Torsin-1A (Homo sapiens), sequence (O14656 whole entry, looked up): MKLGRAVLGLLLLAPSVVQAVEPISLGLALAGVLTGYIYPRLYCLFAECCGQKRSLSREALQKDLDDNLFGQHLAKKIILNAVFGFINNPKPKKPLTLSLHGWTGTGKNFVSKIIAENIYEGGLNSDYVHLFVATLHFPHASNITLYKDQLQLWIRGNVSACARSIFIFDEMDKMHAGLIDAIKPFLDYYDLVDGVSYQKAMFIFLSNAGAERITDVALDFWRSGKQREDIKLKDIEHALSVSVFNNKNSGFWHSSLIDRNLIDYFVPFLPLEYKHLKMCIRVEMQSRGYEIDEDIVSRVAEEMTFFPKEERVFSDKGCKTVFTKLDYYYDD
The target is the same in assay [9]. The assay can be described thus: torsin A mutant lysate binding on microarrays – cell lysate, small-molecule microarray, COS7 lysate, 635/667 nm fluorescence, primary screen (AID 1150).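 Note: score pools 667 nm emission and signal to noise measuring lysate protein binding.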 The following applies: COS7 hTOR1A mutant lysate, 635 nm fluorescence, higher = more signal.
Assay [10] relates to Sonic hedgehog protein (Shh). The assay is described as follows: Sonic hedgehog microarray binding compounds – biochemical, small-molecule microarray, 635/667 nm fluorescence, primary screen (AID 1151).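 Note: Shh protein binding to compounds spotted on small-molecule microarray slides; score combines spot fluorescence intensity with signal-to-noise across triplicate slides.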 As to conditions: 635 nm fluorescence, higher = more signal.
Assay [11] is described as follows: optical density shifts of acrAB sulA E. coli – strain DRC41, OD650, 48 h, E. coli filamentation inducer project, primary screen (AID 1152).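 Note: E. coli MC1000 strain DRC41 lacking acrAB efflux pump and sulA.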 The following applies: higher = more signal, called active from +8 up or from −8 down.
Assay [12] can be described thus: probe aLefty1 binding on compound microarray – biochemical, small-molecule microarray, 635/667 nm fluorescence, primary screen (AID 1153).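 Note: score merges spot fluorescence with signal-to-noise ratio from the scanned slide images.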 As to conditions: higher = more signal.
The nature of assay [13]: plasmodial surface anion channel blockers, osmotic lysis – cell-based, P. falciparum Indochina, OD700, 1 h, primary screen (AID 1154). The following applies: P. falciparum Indochina infected RBC osmotic lysis, higher = more signal, called active from +8 up or from −8 down.
The nature of assay [14]: plasmodial surface anion channel blockers, osmotic lysis – cell-based, P. falciparum Indochina, OD700, 2 h, primary screen (AID 1155).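 Note: lysis reports solute entry through the parasite surface anion channel PSAC.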 As to conditions: P. falciparum Indochina infected erythrocytes, higher = more signal, called active from +8 up or from −8 down.
Assay [15] is described as follows: changes in parasitized red cell lysis, either direction – P. falciparum Indochina, OD700, 3 h, PSAC antagonist project, primary screen (AID 1156). The following applies: P. falciparum-infected erythrocytes, osmotic lysis, higher = more signal, called active from +8 up or from −8 down.
The nature of assay [16]: plasmodial surface anion channel blockers, osmotic lysis – cell-based, P. falciparum Indochina, OD700, 18 h, primary screen (AID 1157). As to conditions: P. falciparum Indochina infected erythrocytes, osmotic lysis OD700, 18 h; higher = more signal, called active from +8 up or from −8 down.
The nature of assay [17]: S6 kinase pathway phospho-S6 level changes – cell-based, A549, cytoblot, luminescence, serum-stimulated, primary screen (AID 1158).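 Note: serum-stimulated A549 lung adenocarcinoma cells; signal is phosphorylated S6 detected by cytoblot immunostaining with HRP secondary.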 As to conditions: 5 h, higher = more signal.
In assay [18] the target is NADPH oxidase 2 (Homo sapiens) (UniProt P04839). The assay is described as follows: compounds shifting NOX2 Amplex Red fluorescence – cell-based, HEK293-NOX2, PMA-stimulated, NOX inhibitor project, primary screen (AID 1159). Note: test concentration not given here. The following applies: 45 min, higher = more signal, called active from +8 up or from −8 down.
NADPH oxidase 2 (Homo sapiens), sequence (P04839 whole entry, looked up): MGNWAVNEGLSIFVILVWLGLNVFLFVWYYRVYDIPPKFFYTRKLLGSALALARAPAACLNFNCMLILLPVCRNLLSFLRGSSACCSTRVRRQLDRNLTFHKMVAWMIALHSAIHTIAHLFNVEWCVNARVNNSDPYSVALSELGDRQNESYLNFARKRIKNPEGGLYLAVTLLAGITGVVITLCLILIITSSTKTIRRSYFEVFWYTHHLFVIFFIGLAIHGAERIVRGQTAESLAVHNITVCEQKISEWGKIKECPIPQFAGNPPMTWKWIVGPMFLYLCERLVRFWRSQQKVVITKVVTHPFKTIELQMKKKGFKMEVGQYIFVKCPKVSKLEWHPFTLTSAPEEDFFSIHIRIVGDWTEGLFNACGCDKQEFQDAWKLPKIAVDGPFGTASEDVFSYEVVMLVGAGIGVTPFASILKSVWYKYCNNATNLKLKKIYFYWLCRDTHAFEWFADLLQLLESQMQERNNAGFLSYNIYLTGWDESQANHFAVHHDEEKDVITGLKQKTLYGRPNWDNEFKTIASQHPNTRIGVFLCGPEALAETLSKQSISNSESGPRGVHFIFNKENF
Assay [19] has as its target NADPH oxidase 4 (Homo sapiens) (UniProt Q9NPH5). The assay can be described thus: compounds shifting NOX4 Amplex Red fluorescence – cell-based, HEK293-NOX4, tetracycline-induced, NOX inhibitor project, primary screen (AID 1160). The following applies: HEK293-NOX4, Amplex Red H2O2 fluorescence, 45 min; higher = more signal, called active from +8 up or from −8 down.
Assay [20] addresses NADPH oxidase 5 (Homo sapiens) (UniProt Q96PH1). The assay can be described thus: compounds shifting NOX5 Amplex Red fluorescence – cell-based, HEK293-NOX5, NOX inhibitor project, primary screen (AID 1161). The following applies: HEK293-NOX5, ionomycin, 45 min, higher = more signal.

Active and inactive are the calls of the source. Unless noted, the rule behind the calls is not given here.

NADPH oxidase 4 (Homo sapiens), sequence (Q9NPH5 whole entry, looked up): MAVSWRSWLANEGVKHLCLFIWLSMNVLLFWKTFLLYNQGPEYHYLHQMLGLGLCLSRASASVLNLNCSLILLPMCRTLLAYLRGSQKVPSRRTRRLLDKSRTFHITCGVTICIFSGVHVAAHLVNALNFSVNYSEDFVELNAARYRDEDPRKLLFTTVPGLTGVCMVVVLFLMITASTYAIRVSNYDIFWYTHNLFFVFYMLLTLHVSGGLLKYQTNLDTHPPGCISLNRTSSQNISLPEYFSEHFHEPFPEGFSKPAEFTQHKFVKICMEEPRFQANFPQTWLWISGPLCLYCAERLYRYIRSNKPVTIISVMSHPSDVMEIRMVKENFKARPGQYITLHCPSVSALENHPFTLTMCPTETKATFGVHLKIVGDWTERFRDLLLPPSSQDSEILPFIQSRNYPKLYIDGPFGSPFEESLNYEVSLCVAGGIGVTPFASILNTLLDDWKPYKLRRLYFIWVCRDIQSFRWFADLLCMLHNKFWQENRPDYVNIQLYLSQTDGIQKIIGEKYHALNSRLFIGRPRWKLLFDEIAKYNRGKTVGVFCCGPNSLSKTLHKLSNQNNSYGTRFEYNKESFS
NADPH oxidase 5 (Homo sapiens), sequence (Q96PH1 whole entry, looked up): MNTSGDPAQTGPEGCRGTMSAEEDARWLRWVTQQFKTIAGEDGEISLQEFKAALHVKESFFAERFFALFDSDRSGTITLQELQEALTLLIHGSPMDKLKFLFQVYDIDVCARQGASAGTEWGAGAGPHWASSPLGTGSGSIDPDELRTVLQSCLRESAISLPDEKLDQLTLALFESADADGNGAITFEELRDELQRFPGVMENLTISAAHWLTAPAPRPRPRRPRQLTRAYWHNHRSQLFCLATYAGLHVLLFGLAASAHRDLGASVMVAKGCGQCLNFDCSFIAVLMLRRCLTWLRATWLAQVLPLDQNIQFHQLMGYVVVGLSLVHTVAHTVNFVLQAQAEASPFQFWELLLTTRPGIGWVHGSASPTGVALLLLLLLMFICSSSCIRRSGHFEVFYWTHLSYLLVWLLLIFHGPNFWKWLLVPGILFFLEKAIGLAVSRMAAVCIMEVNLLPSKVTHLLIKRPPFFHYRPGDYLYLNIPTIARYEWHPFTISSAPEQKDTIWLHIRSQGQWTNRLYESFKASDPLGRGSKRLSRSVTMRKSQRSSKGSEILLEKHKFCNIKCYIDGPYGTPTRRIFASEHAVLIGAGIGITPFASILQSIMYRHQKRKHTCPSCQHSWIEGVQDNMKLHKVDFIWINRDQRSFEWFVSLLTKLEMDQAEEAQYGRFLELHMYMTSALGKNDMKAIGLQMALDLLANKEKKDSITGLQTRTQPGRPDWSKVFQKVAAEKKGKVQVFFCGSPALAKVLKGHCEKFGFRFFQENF

Regarding `CC(C)(C)N1C(=O)[C@H]2[C@H]3[C@H](O)[C@H](O)CC(=NNC(=O)OCc4ccccc4)[C@@H]3CC[C@H]2C1=O`, the composite z-score is -0.0841 in assay [1]; 0.171 in assay [6]; -0.13 in [7]; 0.472 with Torsin-1A (Homo sapiens) [8]; 0.322 in the assay with Torsin-1A (Homo sapiens) [9]; 0.226 in assay [10]. Further, the composite z-score in assay [12] is -0.153. Further, the z-score in assay [2] is 0.633 (inactive); in assay [3] it was -0.0893 (inactive); in [4], -0.0258 (inactive); in assay [5] it was 0.314 (inactive); in assay [11], 0.323 (inactive); in assay [13], 0.0391 (inactive). Besides, the z-score in assay [14] is 0.193 (inactive); in assay [15], -0.279 (inactive); in [16], -0.385 (inactive); in assay [17], -0.731; in [18] it was 0.788 (inactive); in assay [19], 0.739 (inactive). In addition, in assay [20], the z-score is 0.0356.

As to `CC(=O)OC[C@H]1O[C@@H](ON=C2[C@H]3CCn4c(=O)n(-c5ccccc5)c(=O)n4[C@H]3[C@H](O)[C@@H]3O[C@H]23)[C@H](OC(C)=O)[C@@H](OC(C)=O)[C@@H]1OC(C)=O`, the composite z-score in assay [1] was 0.196; in [6] it was 0.324; in assay [7], 0.0282; with Torsin-1A (Homo sapiens) [8] it was 0.0264; in the assay with Torsin-1A (Homo sapiens) [9], 0.422; in assay [10], 1.23. The compound also displayed a composite z-score in assay [12] of 0.106. The z-score is 1.03 (inactive) in assay [2]; 1.56 (inactive) in assay [3]; -0.403 (inactive) in assay [4]; 0.265 (inactive) in assay [5]; -0.132 (inactive) in [11]; 0.597 (inactive) in [13]. Also, the z-score was 0.454 (inactive) in assay [14]; -0.258 (inactive) in assay [15]; 0.465 (inactive) in assay [16]; -0.862 in assay [17]; -0.186 (inactive) in assay [18]; -0.47 (inactive) in assay [19]. Besides, the z-score in [20] was found to be 0.187.

As to `O=C1C[C@H](c2ccccc2)[C@H](c2ccc(Br)cc2)O1`, the composite z-score in assay [1] was 0.0974; in assay [6] it was 0.521; in assay [7] it was -0.128; in the assay with Torsin-1A (Homo sapiens) [8] it was -0.0753; with Torsin-1A (Homo sapiens) [9], -0.022; in [10], 0.212. In [12], the composite z-score was -0.464. Also, the z-score in assay [2] was -1.52 (inactive); in assay [3] it was -1.42 (inactive); in [4], 0.375 (inactive); in assay [5], -0.0385 (inactive); in assay [11] it was -1.16 (inactive); in assay [13] it was -0.142 (inactive). Besides, the z-score in assay [14] was -1.13 (inactive); in assay [15], -0.0291 (inactive); in assay [16] it was -1.6 (inactive); in assay [17], 1.61; in [18] it was 0.146 (inactive); in [19], -0.255 (inactive). For the same compound, in assay [20], the z-score was -0.446.

With `CC(C)=NO[C@H](C)c1cn([C@@H]2COC[C@H]2O)nn1`, the composite z-score in assay [1] was 0.185; in [6] it was -0.085; in [7], -0.0963; with Torsin-1A (Homo sapiens) [8], 0.455; with Torsin-1A (Homo sapiens) [9] it was 0.461; in assay [10] it was 0.477. The compound further registered a composite z-score in assay [12] of -0.0518. Moreover, the z-score in assay [2] was 0.495 (inactive); in assay [3], -1.16 (inactive); in assay [4] it was 0.099 (inactive); in assay [5] it was -0.0851 (inactive); in [11], 0.36 (inactive); in assay [13], 0.813 (inactive). Also, the z-score was 0.935 (inactive) in assay [14]; 0.627 (inactive) in assay [15]; 0.489 (inactive) in [16]; 0.381 in [17]; 0.0279 (inactive) in [18]; 0.549 (inactive) in assay [19]. Moreover, the z-score in [20] was 0.595.

For `CC(C)(C)N1C(=O)[C@H]2[C@@H]3C(=CC[C@H]2C1=O)C(=O)[C@H]1O[C@H]1[C@H]3O`, the composite z-score was -0.264 in assay [1]; -0.5 in [6]; -0.127 in assay [7]; 1.84 with Torsin-1A (Homo sapiens) [8]; -0.0252 with Torsin-1A (Homo sapiens) [9]; 0.981 in [10]. Moreover, the composite z-score in assay [12] was -0.328. For the same compound, the z-score in assay [2] was -6.85 (inactive); in [3], 0.652 (inactive); in assay [4], -0.748 (inactive); in assay [5], -3.08 (inactive); in assay [11] it was -0.537 (inactive); in [13], -0.23 (inactive). The z-score in [14] is -1.7 (inactive); in assay [15] it was 0.0794 (inactive); in assay [16], -2.24 (inactive); in [17], 0.495; in [18] it was -0.593 (inactive); in assay [19], -0.168 (inactive). Also, in assay [20], the z-score worked out at 1.22.

`CC(=O)OC[C@H]1O[C@H](C#CCCc2ccccc2)C=C[C@@H]1OC(C)=O`: the composite z-score in [1] was -0.0248; in [6] it was -0.0683; in assay [7] it was -0.0719; in the assay with Torsin-1A (Homo sapiens) [8] it was 0.27; with Torsin-1A (Homo sapiens) [9] it was 0.553; in [10], 1.52. For the same compound, the composite z-score in assay [12] came out at 0.233. Also, the z-score in assay [2] is -1.42 (inactive); in assay [3], 1.34 (inactive); in assay [4], -0.339 (inactive); in assay [5] it was 0.859 (inactive); in [11], -0.2 (inactive); in assay [13], 1.43 (inactive). Further, the z-score in [14] is 0.317 (inactive); in assay [15], 0.182 (inactive); in assay [16] it was 0.148 (inactive); in assay [17], -0.427; in assay [18], -1.58 (inactive); in assay [19], 1.39 (inactive). Also, the z-score in assay [20] was determined as 1.07.

With `CO[C@H]1COC(=O)CC=C[C@H](C)[C@H](OC)COC(=O)[C@@H](C)NC(=O)CC=C[C@@H]1C`, the composite z-score in assay [1] was -0.0492; in assay [6] it was -0.201; in [7], -0.179; with Torsin-1A (Homo sapiens) [8] it was 2.9; with Torsin-1A (Homo sapiens) [9] it was 1.82; in assay [10], 2.06. This compound registered a composite z-score in [12] of -0.0939. Further, the z-score in assay [2] was -0.379 (inactive); in [3] it was -0.727 (inactive); in assay [4], 0.276 (inactive); in assay [5], 0.314 (inactive); in [11] it was -0.619 (inactive); in assay [13], -0.89 (inactive). Further, the z-score in assay [14] was -1.35 (inactive); in [15], -0.14 (inactive); in assay [16] it was -1.92 (inactive); in assay [17], -0.365; in assay [18] it was -0.677 (inactive); in assay [19] it was 0.557 (inactive). Moreover, in [20], the z-score was found to be 0.197.

With `O=C1C[C@@H](O)[C@@H](O)[C@@H]2[C@@H]3C(=O)N(C4CCCCC4)C(=O)[C@@H]3CC[C@@H]12`, the composite z-score in assay [1] is 0.0446; in [6], 0.148; in assay [7] it was -0.145; with Torsin-1A (Homo sapiens) [8], -0.0977; with Torsin-1A (Homo sapiens) [9], 0.311; in assay [10], 0.684. This compound returned a composite z-score in assay [12] of -0.395. The z-score in assay [2] was 0.0366 (inactive); in assay [3], 0.749 (inactive); in assay [4], -0.0223 (inactive); in [5], -0.393 (inactive); in assay [11], -0.348 (inactive); in [13], 0.733 (inactive). Besides, the z-score in assay [14] was 0.14 (inactive); in assay [15], 0.265 (inactive); in assay [16] it was -0.0387 (inactive); in [17], -0.604; in assay [18] it was -0.0439 (inactive); in assay [19], 0.468 (inactive). For the same compound, the z-score in [20] came out at 0.0192.
